Data as given in the supplement of paper PMC10849652.
Of roughly 8,800 targets only a part is listed; those with a hit were picked by preference. About 0.5% of all pairs of compound and target were hits.

Experiments:
Assay in all cases: log2 fold change, soluble protein after heating vs DMSO (PISA); higher = thermal stabilisation; K562 lysate, 10 uM; active = over 0.2 and 3.5 SD of the protein, either way, in both replicates (recomputed)
[1] = compound: CC1=C2C(=CC=C1)N=C(N(C2=O)C3=CC=CC=C3C)CN4C=NC5=C(N=CN=C54)N
In short: (§1)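 Pellets of K562 cells were dounce-homogenised in PBS pH 7.4 with 1 mM MgCl2, and the crude extract was held at 1 mg/mL protein for a 30 min treatment with 10 μM compound. Aliquots were heated for 3 min over 48°C-58°C and pooled before NP-40 was added to 0.5% at 4°C. The supernatant from 21,000xg for 90 min was quantified by TMTpro 16plex LC-MS/MS with channel sums equalised. Values are reported from duplicates as log-two fold change in thermal stability relative to solvent controls.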

[2] = compound: Cc1sc2c(c1C)C(c1ccc(Cl)cc1)=N[C@@H](CC(=O)OC(C)(C)C)c1nnc(C)n1-2
In short: as §1

[3] = compound: c1ccc([C@@H]2C[C@H]2NC2CCNCC2)cc1
In short: as §1

[4] = compound: C1=CC=C(C=C1)[C@H](COC2=CC3=C(C=C2)NC(=O)N3)NC(=O)C4=CC=CN(C4=O)CC5=CC(=C(C=C5)F)F
In short: as §1

[5] = compound: CC1=C(SC2=C1C(=N[C@H](C3=NN=C(N32)C)CC(=O)N)C4=CC=C(C=C4)Cl)C
In short: as §1

Measured: log2 fold change

LSM11 (UniProt P83369)
Chain of UniProt P83369 (P83369 whole entry, looked up): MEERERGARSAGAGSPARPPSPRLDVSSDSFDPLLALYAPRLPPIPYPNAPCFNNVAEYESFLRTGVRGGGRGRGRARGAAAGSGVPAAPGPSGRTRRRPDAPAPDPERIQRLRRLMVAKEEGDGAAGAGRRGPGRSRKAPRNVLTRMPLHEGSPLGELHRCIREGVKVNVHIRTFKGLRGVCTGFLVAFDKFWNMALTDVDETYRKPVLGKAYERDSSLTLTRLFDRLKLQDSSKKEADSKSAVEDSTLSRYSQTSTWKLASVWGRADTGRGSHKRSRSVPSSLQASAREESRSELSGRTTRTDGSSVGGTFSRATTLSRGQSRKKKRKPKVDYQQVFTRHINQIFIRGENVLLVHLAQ
inactive: [1] 0.285 | [2] -0.045 | [3] -0.089

MRPL35 (UniProt Q9NZE8)
inactive: [4] -0.028 | [5] -0.002 | [1] 0.331 | [2] -0.04 | [3] 0

LETM1 (UniProt O95202)
Chain of UniProt O95202 (O95202 whole entry, looked up): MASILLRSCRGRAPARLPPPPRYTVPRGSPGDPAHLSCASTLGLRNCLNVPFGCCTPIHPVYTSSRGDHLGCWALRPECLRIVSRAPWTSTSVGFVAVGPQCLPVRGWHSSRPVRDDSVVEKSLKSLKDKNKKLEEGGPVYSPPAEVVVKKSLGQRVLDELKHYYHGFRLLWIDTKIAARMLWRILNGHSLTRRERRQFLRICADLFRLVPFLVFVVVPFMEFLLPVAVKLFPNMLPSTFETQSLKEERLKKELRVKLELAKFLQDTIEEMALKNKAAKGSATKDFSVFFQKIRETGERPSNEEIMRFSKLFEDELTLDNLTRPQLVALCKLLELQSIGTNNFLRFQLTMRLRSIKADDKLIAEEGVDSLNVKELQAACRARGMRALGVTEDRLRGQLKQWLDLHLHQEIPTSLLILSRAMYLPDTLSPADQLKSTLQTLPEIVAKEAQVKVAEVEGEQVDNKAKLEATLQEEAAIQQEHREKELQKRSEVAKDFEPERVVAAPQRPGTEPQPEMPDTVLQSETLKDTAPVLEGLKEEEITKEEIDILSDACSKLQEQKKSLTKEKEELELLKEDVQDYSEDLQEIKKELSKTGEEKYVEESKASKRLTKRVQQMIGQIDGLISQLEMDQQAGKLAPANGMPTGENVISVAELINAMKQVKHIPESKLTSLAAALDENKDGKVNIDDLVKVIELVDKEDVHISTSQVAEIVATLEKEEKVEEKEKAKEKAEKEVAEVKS
inactive: [4] 0.006 | [5] -0.017 | [1] 0.002 | [2] 0.042 | [3] -0.053

MDM2 isoform 11 (UniProt Q00987)
Chain of UniProt Q00987 (Q00987 whole entry, looked up): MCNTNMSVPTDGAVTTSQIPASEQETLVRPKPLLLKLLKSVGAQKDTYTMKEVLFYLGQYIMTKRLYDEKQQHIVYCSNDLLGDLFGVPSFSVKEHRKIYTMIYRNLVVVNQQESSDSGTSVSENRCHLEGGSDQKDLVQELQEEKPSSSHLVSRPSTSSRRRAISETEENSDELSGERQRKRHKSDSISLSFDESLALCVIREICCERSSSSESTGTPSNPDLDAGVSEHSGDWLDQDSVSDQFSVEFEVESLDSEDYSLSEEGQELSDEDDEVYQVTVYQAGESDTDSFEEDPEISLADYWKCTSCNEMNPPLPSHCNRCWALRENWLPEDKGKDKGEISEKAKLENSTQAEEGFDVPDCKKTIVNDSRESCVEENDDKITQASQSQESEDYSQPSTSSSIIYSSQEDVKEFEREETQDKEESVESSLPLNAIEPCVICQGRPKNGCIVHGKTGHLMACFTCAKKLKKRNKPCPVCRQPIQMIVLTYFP
inactive: [4] 0.109 | [5] -0.092 | [1] -0.007 | [3] -0.158

MAP4K5 (UniProt Q9Y4K4)
Chain of UniProt Q9Y4K4 (Q9Y4K4 whole entry, looked up): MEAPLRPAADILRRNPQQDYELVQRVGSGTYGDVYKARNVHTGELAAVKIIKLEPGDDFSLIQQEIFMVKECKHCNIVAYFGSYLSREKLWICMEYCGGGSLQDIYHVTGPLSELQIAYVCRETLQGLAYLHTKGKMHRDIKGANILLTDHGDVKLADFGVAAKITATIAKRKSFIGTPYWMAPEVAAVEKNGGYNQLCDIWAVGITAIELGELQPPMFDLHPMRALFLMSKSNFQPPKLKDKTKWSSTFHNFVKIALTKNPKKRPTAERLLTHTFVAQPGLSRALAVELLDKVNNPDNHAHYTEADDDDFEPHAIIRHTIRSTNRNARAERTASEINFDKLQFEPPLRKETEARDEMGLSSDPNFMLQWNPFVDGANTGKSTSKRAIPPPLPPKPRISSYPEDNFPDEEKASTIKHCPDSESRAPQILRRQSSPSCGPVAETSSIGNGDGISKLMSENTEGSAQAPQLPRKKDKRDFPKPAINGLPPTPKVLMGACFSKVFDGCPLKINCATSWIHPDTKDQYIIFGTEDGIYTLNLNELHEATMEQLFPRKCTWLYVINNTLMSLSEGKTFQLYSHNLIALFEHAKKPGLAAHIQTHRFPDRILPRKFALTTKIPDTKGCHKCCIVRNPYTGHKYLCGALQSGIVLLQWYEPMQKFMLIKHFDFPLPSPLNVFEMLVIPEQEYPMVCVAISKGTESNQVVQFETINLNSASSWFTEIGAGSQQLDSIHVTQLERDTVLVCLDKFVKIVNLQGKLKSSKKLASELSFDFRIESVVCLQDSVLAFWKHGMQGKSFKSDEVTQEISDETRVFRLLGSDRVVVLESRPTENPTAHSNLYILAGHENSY
inactive: [4] 0.069 | [5] 0.063 | [1] -0.079 | [2] -0.022 | [3] -0.1

KMT2B (UniProt Q9UMN6)
inactive: [2] -0.012

MRPL30 isoform 2 (UniProt Q8TCC3)
inactive: [4] 0.086 | [5] -0.056 | [2] -0.102 | [3] 0.476
